Among all 150,000 compounds or so, about 540 (0.36%) showed an effect of 50% or more. The sample holds strong results, similar compounds and a random draw of the others, so the mix is not that of the screen.
System: Plasmodium falciparum
Assay: Primary screen in NF54 nanoGlo assay, in single point, at 2uM, 72h; a lower Z score goes with more inhibition
Format: functional, Erythrocyte
Conditions: timepoint 72 hour

SMILES	% Inhibition [%]	Z score
CC(=O)Nc1ccccc1CN(Cc1ccc(F)cc1F)C1CC1	9	-0.85
O=C(c1ccccc1F)N1CCN(C(=O)c2nnn3c2CO[C@H](c2ccc(Cl)cc2)C3)CC1	-24	2.19
CCC(C)NCC(O)Cn1c(-c2ccccc2)c(-c2ccccc2)c2cc(C)ccc21 (stereo not drawn)	93	-10.06
COc1ccccc1-n1nc(C)c(Cc2ccccc2)c1O	31	-3.49
CO[C@@]12CC[C@@H](OCC3CC3)C[C@@H]1N(C(=O)c1csc(C(C)C)n1)CC2	-2	0.34
CCn1nccc1C=C(C)c1ncccn1	1	-0.23
COc1ccc(-n2nc(C(=O)N3CCN(C)CC3)c(=O)n(Cc3cccc(C(F)(F)F)c3)c2=O)cc1OC	-2	0.34
CCN1C[C@H](Nc2ncnc3sc(C)cc23)[C@@H](OC)C1	-9	1.14
COCCN(CCOC)C[C@H](O)Cn1c(-c2ccccc2)c(-c2ccccc2)c2cc(C)ccc21	0	0.06
CC(C)Nc1nc2nonc2n2cnnc12	77	-8.71
OC(CN1CCOC2CCCCC21)Cn1cccn1 (stereo not drawn)	-5	0.7
O=C(CCc1ccc(Cl)c(F)c1)N1CC(N2CCc3ccccc3C2)C1	-9	1.44
Cc1cccc(C(=O)ON2C(=O)CCC2=O)c1	39	1.28
CCCC1CCC(OC(=O)c2ccc(C(=O)OC3CCC(CCC)CC3)nc2)CC1 (stereo not drawn)	74	-10.02
NC(=O)C[C@H]1CCN(c2nc(-c3ccccn3)nc3c2CCC3)C1	-8	1.56
O=C1c2cc(Nc3ccccc3)c3c4c(cc(Nc5ccccc5)c(c24)C(=O)N1c1ccccc1)C(=O)N(c1ccccc1)C3=O	3	-0.42
COCCN1CCC(CN(Cc2ccncc2)Cc2cc(C)c(C)o2)CC1	-30	4.08
Cc1ccc2c(NC(=O)NCC3(CO)CCC3)cccc2n1	-9	1.22
COc1ccc(-c2n[nH]c3c2[C@@H](c2ccc(OCc4ccccc4F)cc2)CC(=O)O3)cc1	-7	1.23
COc1ccc([C@@H]2C=C(c3ccc(Cl)cc3)N=C3NC(NC(=O)c4ccccc4OC)=NN32)cc1	96	-8.52
CCCN1C(=O)c2ccccc2N2C(=O)CC[C@@]12C(=O)Nc1ccccc1	88	-14.36
Cc1cccc(OCCN2C(=O)N[C@@]3(CCCCc4ccccc43)C2=O)c1	4	-0.78
Cn1cncc1CC(=O)Nc1ccnc(NC(=O)OC(C)(C)C)c1	94	-14.52
COc1ccccc1CCNC(=O)c1ccccc1N1CCC(NS(=O)(=O)c2ccc(F)cc2)CC1	11	-1.5
Oc1cccc(CN2CCC3(CC2)C[C@H](c2ccccc2)CN(C2CC2)C3)c1	76	-2.68
Cc1cc(CC(=O)N[C@@H](C)c2nc(-c3cccnc3)cs2)no1	-5	0.5
Cc1oc(-c2ccn[nH]2)cc1S(=O)(=O)Nc1cccc(Cl)c1	59	-0.35

SMILES	% Inhibition [%]	Z score
Nc1cc(-c2cc(O)cc(CC[C@H]3CCCCN3)c2)ccn1	9	-1.53
CC[n+]1c(/C=C/N(C)c2ccccc2)oc2ccccc21	80	-10.29
NC(=O)c1ccccc1NC(=O)C1CCN(c2cc(N3CCCC3)ncn2)CC1	7	-1.36
Cc1cc(-c2c(C)sc(C)c2S(=O)(=O)N2CCOCC2)on1	-8	1.45
CCN(C)C1(CNC(=O)c2cccc(-c3ncc(F)c(NC)n3)c2)CCCC1	3	-0.53
COc1cc(Cl)c(C)cc1NC(=O)c1nc2cc(C)c(C)cc2n(C)c1=O	37	0.48
O=C(c1ccc(F)cc1)N1CCC(N2CCS(=O)(=O)CC2)CC1	-12	1.04
CC(C)(Oc1cc2c(cc1-c1cncc(C3CC3)c1)CCO2)C(=O)O	-1	0.1
C[C@H](NC(=O)c1ccccc1)C(=O)NCC1(N2CCOCC2)CCCCC1	-4	0.39
Nc1c(S(=O)(=O)c2ccc(Cl)cc2)c2nc3ccccc3nc2n1Cc1ccc(Cl)cc1	-9	0.81
O=C(COc1ccc(Br)cc1)N1CCN(S(=O)(=O)c2ccc3ccccc3c2)CC1	-3	0.36
O=C(NCCN1CCC(CO)CC1)N1CC(Oc2ccccc2F)C1	-17	1.55
OCCOc1cncc(N2CCOC3(CCCCCC3)C2)n1	8	-0.67
CCc1cccc2c(C3=CCN(c4ccc5nnc(C(F)(F)F)n5n4)CC3)c[nH]c12	11	-2.04
N#Cc1cccc(-c2ccnc(N[C@H]3CO[C@H]4[C@@H]3OC[C@@H]4NC(=O)c3ccc(C(F)(F)F)cc3)n2)c1	-7	1.07
CC1=NO[C@H](C(=O)NCC2(Cn3ccnc3C)CC2)C1	-4	0.75
CC(=O)Nc1ccc(-c2cn(C)c[n+]2C)cc1	-42	4.97
Cn1nc(N2CC[C@H](NC(=O)C3CCCCC3)C2)ccc1=O	-6	0.81
CCCc1cc(-c2nc(-c3ccc(-n4nc(C)cc4N)cc3)no2)n(C)n1	71	-14.18
CCOC(=O)c1ccc(NC(=O)CC2CCC2)cn1	3	-0.29
COc1cc(Cl)c(C)cc1NC(=O)c1cc(=O)n(-c2ccc(C)cc2)[nH]1	53	-6.9
c1ccn2cc(Cc3nc(C4CC4)cs3)nc2c1	5	-0.54
N#C[C@H]1C(=O)c2ccccc2N(Cc2ccccc2)C1=O	-5	0.84
O=C(Nc1cccc(Cl)c1)Nc1nnc2cccc(Cl)n12	-18	2.03
Cc1cccc(N2CCN(C(=O)c3cn4c(n3)COCC4)CC2)c1C	-8	1.36
COc1ccc([C@@H](CC(=O)NCc2ccc(F)cc2)c2c[nH]c3ccccc23)c(OC)c1	3	-0.42
O=C(N[C@H]1C[C@@H]2C[C@H]1N(C(=O)c1ccccc1C(F)(F)F)C2)c1cccnc1	35	-3.96

SMILES	% Inhibition [%]	Z score
CCCOc1ccc(C2C3C(=O)N(c4cccc5ccccc45)C(=O)C3ON2c2ccccc2)cc1OC (stereo not drawn)	-14	1.48
CCn1ncnc1CNC1CC(c2ccc(Br)cc2)C1 (stereo not drawn)	-13	1.96
COCCCNC(=O)c1ccc(CN2C(=O)CCn3nccc32)cc1	13	-1.46
CC(C)CC[C@@H](CCN1CCCC1)c1ccc(OC(C)C)cc1	2	-0.36
C#CCCCCC(=O)Nc1ccc(C#N)cn1	4	-0.84
CN(CC[C@H]1CCCCO1)Cc1ccc2cc(O)ccc2c1	-1	0.18
CC1(C(=O)Nc2n[nH]c3cc(F)ccc23)CC2CCC1O2 (stereo not drawn)	-7	1.08
CC1(C)OCc2cc(CNc3ccc4oc(=O)[nH]c4c3)ccc2O1	96	-13.84
COC(=O)[C@H]1CCc2nnc(Cc3ccc(F)cc3)n2C1	-9	1.42
Cc1c(C(=O)NC[C@H]2CCCOC2)[nH]c2c(Cl)cccc12	-9	1.62
OC(CNC1CCCNc2ccccc21)c1ccc(Cl)s1 (stereo not drawn)	57	-4.74
COc1ccccc1NC(=O)C1C(=O)NC23CCCCC2C1c1ccccc1O3 (stereo not drawn)	-8	1.04
Cc1cc(O)nc([C@H](C)N(C)CC2CCOCC2)n1	-12	1.59
COCCN(CCOC)C(=O)c1cnn(C)c1	-6	0.88
COC1CCCC(CC(=O)NC2CC(=O)N(C)C2)C1 (stereo not drawn)	2	-0.4
CCC(=O)N(Cc1cccc(F)c1)c1ccc(CC(=O)NCCN2CCCC2)cc1	-2	0.24
CCN(c1noc(C2CCN(C(=O)C(C)C)CC2)n1)C(C)C	-18	2.32
COc1ccc(CC(=O)N2C3COCC2C3)nc1	33	-3.69
Oc1c2c(nc3ccccc13)CCCCC2	25	-3.15
Cc1nc(O)nc(O)c1CN1CCOCC1	-10	1.65
O=C(N1CCCN(C2CCC2)CC1)C1(c2ccccc2)CCOCC1	-14	2.36
Cn1ncc2c1CCC[C@@H]2NCCc1ccccc1O	-5	0.59
COc1cccc(CNS(=O)(=O)c2cc(-c3c(C)nn4c3NC(=O)CCC4=O)ccc2OC)c1	2	-0.21
Cc1oc(-c2ccc(C(=O)NCCN(C)C)cc2)nc1CN1CCc2ccccc21	-14	1.84
O=C(Nc1cccc2ccccc12)C1CCN(c2cc(-c3ccc(F)cc3)ncn2)CC1	-2	0.24
